Assay results taken from PubChem BioAssay (EPA / NIEHS).
The source made the active and inactive calls. Rule for the calls: active = hit-call score of the fitted dose curve at least 0.9, where 1 is the maximum; inactive = score below 0.9.

Legend:
[1] = target: CCAAT/enhancer-binding protein beta (Homo sapiens) (UniProt P17676); experiment: ATG_C_EBP_CIS: Attagene CIS-FACTORIAL HepG2 Assay for human CCAAT/Enhancer Binding Protein (C/EBP) beta (AID 2282927); conditions: HepG2 Attagene cis-factorial transcription factor reporter; actives raise or lower the signal
Sequence of CCAAT/enhancer-binding protein beta (Homo sapiens) (P17676 whole entry, looked up): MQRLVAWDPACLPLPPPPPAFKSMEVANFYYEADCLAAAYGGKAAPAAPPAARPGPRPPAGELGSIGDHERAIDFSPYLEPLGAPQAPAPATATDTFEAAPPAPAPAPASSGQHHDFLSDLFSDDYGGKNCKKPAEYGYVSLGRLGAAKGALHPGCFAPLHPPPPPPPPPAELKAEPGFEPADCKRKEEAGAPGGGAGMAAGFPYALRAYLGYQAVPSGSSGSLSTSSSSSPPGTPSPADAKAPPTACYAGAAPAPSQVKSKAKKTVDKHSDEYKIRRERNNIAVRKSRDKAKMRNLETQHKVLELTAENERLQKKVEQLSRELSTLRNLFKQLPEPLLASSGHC
Summary of the method: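 Transiently transfected HepG2 (MRTU library, endogenous TF-driven promoters); 24 h dosing; total RNA → oligo(dT) RT → PCR → 6-FAM primer extension → HpaI digest → CE; fit bidirectionally vs DMSO.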

[2] = ATG_CMV_CIS: Attagene CIS-FACTORIAL HepG2 Assay for human CMV (Internal Marker) (AID 2282928); conditions: HepG2 CMV promoter reporter, transcription factor profiling; actives raise or lower the signal;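 note: endpoint acts as a background internal control marker rather than a target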
Summary of the method: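 Endogenous transcription factor activity read in HepG2 via transfected cis-promoter reporter units. After 24 h dosing, reporter mRNA measured by RT-PCR/capillary electrophoresis; gain or loss of signal fit relative to DMSO.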

[3] = ATG_DR4_LXR_CIS: Attagene CIS-FACTORIAL HepG2 Assay for human Liver X Receptor (LXR), DR4 submotif (AID 2282929); conditions: HepG2 Attagene DR4 cis-reporter, mRNA transcription; actives raise or lower the signal
Summary of the method: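 Transiently transfected HepG2 liver cells; cis-regulated reporters; 24 h dosing. RT-PCR plus CE read-out of reporter mRNA. DMSO baseline, bidirectional curve fitting.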

[4] = ATG_AP_1_CIS: Attagene CIS-FACTORIAL HepG2 Assay for human Activator Protein 1 (AP-1) (AID 2282931); conditions: HepG2 Attagene cis-factorial AP-1 reporter mRNA; actives raise or lower the signal
Summary of the method: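 We transfected HepG2 cells transiently with a set of cis-regulated reporter transcription units, dosed them for 24 h, and quantified reporter mRNA via RT-PCR and capillary electrophoresis, scoring gain or loss of signal relative to DMSO.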

[5] = ATG_BRE_CIS: Attagene CIS-FACTORIAL HepG2 Assay for human Bone Morphogenetic Protein (BMP) Response Element (BRE) (AID 2282933); conditions: HepG2 BMP response element reporter, Attagene transcription factor profiling; actives raise or lower the signal
Summary of the method: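 Endogenous transcription factor activity read in transiently transfected HepG2 cells after 24 h chemical exposure. Bidirectional curve fitting against DMSO; readout is reporter transcript level by RT-PCR with capillary electrophoresis of labelled products.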

[6] = ATG_E_Box_CIS: Attagene CIS-FACTORIAL HepG2 Assay for human Enhancer Box (E-box) (AID 2282936); conditions: HepG2 E-box cis-reporter transcription, actives raise or lower the signal
Summary of the method: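 First, HepG2 cells receive multiple cis-regulated reporter constructs by transient transfection. Next, chemicals are applied for 24 h. Finally, reporter mRNA is quantified via RT-PCR and capillary electrophoresis, with DMSO as baseline.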

[7] = ATG_EGR_CIS: Attagene CIS-FACTORIAL HepG2 Assay for human Early Growth Response 1 (EGR1) (AID 2282938); conditions: HepG2 Attagene CIS-FACTORIAL EGR reporter mRNA; actives raise or lower the signal
Summary of the method: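 Multiplexed cis-reporter system in human hepatoma HepG2 cells, transiently transfected. Cells are dosed for 24 h; reporter transcripts are amplified, fluorescently tagged and sized by capillary electrophoresis, with DMSO as negative control.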

[8] = ATG_M_19_CIS: Attagene CIS-FACTORIAL HepG2 Assay for M19 Transcription Factor (Internal Marker) (AID 2282939); conditions: HepG2 Attagene CIS-FACTORIAL M19 internal marker reporter; actives raise or lower the signal
Summary of the method: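 Internal marker readout, fitted in both directions against DMSO, from HepG2 cells carrying transfected cis-element reporter constructs; RT-PCR and capillary electrophoresis of reporter mRNA after 24 h exposure.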

[9] = ATG_Ets_CIS: Attagene CIS-FACTORIAL HepG2 Assay for human Erythroblast Transformation Specific (ETS) (AID 2282941); conditions: HepG2 ETS cis-reporter transcription, actives raise or lower the signal
Summary of the method: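 Steps: transfect HepG2 with multiple reporter units; treat compound 24 h; isolate RNA, DNase-treat, reverse-transcribe; PCR-amplify, label with 6-FAM, digest with HpaI; separate by capillary electrophoresis. Activity fitted both directions versus DMSO.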

[10] = ATG_FoxO_CIS: Attagene CIS-FACTORIAL HepG2 Assay for human Forkhead box O (FoxO) (AID 2282943); conditions: HepG2 Attagene cis-reporter, FoxO element, mRNA; actives raise or lower the signal
Summary of the method: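 Read-out: fluorescence of 6-FAM-labelled reporter cDNA fragments resolved by capillary electrophoresis. Transiently transfected HepG2 cells were dosed for 24 h; activity fitted in both directions relative to DMSO controls.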

[11] = ATG_GATA_CIS: Attagene CIS-FACTORIAL HepG2 Assay for human GATA Binding Protein (AID 2282944); conditions: HepG2 GATA cis-element reporter, Attagene multiplex mRNA; actives raise or lower the signal
Summary of the method: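 Reporter transcripts from a GATA cis-regulated unit, among multiplexed reporters in transfected HepG2 cells, were measured by RT-PCR with capillary electrophoresis after 24 h dosing. Induction or loss scored relative to DMSO.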

[12] = ATG_ISRE_CIS: Attagene CIS-FACTORIAL HepG2 Assay for human Interferon Regulatory Factor 1 (IRF1) binding to an Interferon-Stimulated Response Element (ISRE) (AID 2282948); conditions: HepG2 ISRE cis-reporter (Attagene), mRNA transcription readout; actives raise or lower the signal
Summary of the method: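 Transfected HepG2 (multiple reporter transcription units, cis elements) dosed 24 h. RNA → oligo(dT) RT → PCR → 6-FAM primer extension → HpaI → CE. DMSO = negative control/baseline.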

[13] = ATG_M_06_CIS: Attagene CIS-FACTORIAL HepG2 Assay for M06 Transcription Factor (Internal Marker) (AID 2282950); conditions: HepG2 Attagene CIS-FACTORIAL M06 internal marker reporter; actives raise or lower the signal
Summary of the method: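 Serves as a background control readout. Transfected HepG2 exposed to compounds for 24 h, then reporter transcripts quantified by fluorescent RT-PCR and capillary electrophoresis. Both directions fitted against DMSO baseline.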

[14] = ATG_MRE_CIS: Attagene CIS-FACTORIAL HepG2 Assay for human Metal Responsive Element (MRE) (AID 2282954); conditions: HepG2 MRE cis-reporter transcription, Attagene multiplex; actives raise or lower the signal
Summary of the method: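 Fluorescent reporter fragments separated by capillary electrophoresis give mRNA induction for the MRE unit after 24 h treatment of transfected HepG2 cells. Endogenous transcription-factor activity is read; DMSO serves as negative control and baseline.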

[15] = target: Paired box protein Pax-6 (Homo sapiens) (UniProt P26367); experiment: ATG_Pax6_CIS: Attagene CIS-FACTORIAL HepG2 Assay for human Paired Box 6 (PAX6) (AID 2282956); conditions: HepG2 CIS-FACTORIAL PAX6 reporter transcription, RNA readout; actives raise or lower the signal
Sequence of Paired box protein Pax-6 (Homo sapiens) (P26367 whole entry, looked up): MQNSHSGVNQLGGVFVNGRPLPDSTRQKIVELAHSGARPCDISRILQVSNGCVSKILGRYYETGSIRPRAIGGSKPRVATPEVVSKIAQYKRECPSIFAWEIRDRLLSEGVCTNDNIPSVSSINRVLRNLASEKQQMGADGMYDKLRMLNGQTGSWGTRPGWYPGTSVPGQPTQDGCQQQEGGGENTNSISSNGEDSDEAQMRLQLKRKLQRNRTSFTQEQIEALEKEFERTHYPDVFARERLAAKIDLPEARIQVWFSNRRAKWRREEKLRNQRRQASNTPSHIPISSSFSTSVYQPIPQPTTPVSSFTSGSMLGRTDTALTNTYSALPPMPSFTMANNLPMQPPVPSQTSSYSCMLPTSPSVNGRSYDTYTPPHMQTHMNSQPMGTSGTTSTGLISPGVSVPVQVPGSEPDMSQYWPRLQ
Summary of the method: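 Transient MRTU transfection of HepG2 → compound exposure 24 h → TriZol RNA, oligo(dT) RT → PCR, 6-FAM primer extension, HpaI cut → capillary electrophoresis; activity fitted both directions against DMSO.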

[16] = ATG_Sox_CIS: Attagene CIS-FACTORIAL HepG2 Assay for human SRY-box transcription factor (SOX) (AID 2282960); conditions: HepG2 Attagene cis-factorial SOX reporter, mRNA; actives raise or lower the signal
Summary of the method: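 Fluorescence-labelled cDNA fragments from reporter transcripts, sized by CE, give the signal. Cells: HepG2, transiently transfected with cis-regulated reporter units. Exposure 24 h; DMSO negative control; bidirectional curve fitting.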

[17] = target: Transcription factor Sp1 (Homo sapiens) (UniProt P08047); experiment: ATG_Sp1_CIS: Attagene CIS-FACTORIAL HepG2 Assay for human Specificity Protein 1 (Sp1) (AID 2282961); conditions: HepG2 Sp1 cis-reporter transcription, actives raise or lower the signal
Sequence of Transcription factor Sp1 (Homo sapiens) (P08047 whole entry, looked up): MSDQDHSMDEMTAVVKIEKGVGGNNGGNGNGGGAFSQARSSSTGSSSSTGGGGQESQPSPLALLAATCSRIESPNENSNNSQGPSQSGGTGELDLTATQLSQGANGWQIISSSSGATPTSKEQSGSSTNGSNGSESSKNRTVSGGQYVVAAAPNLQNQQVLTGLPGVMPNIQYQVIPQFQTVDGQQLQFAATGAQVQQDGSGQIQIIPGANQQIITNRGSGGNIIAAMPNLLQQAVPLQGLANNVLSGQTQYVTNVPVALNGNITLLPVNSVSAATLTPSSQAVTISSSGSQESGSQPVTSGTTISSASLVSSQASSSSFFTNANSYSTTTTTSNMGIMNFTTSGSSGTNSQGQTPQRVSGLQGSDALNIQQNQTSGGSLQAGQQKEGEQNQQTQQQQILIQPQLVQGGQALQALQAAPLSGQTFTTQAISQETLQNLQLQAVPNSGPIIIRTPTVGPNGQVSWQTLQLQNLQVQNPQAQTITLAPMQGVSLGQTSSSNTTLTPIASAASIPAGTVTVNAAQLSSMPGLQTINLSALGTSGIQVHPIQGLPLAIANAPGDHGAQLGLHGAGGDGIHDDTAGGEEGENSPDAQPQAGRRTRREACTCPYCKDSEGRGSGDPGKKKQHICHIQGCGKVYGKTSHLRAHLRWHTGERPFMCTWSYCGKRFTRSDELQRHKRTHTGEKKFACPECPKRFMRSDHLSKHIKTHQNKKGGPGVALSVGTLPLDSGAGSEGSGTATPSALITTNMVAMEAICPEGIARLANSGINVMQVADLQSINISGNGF
Summary of the method: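 Chemicals are dosed onto HepG2 cells transfected with multiple cis-promoter reporter constructs, and after 24 h reporter RNA is reverse-transcribed, PCR-amplified and resolved by capillary electrophoresis for fluorescence quantitation; activity is scored up or down against DMSO.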

[18] = target: Signal transducer and activator of transcription 3 (Homo sapiens) (UniProt P40763); experiment: ATG_STAT3_CIS: Attagene CIS-FACTORIAL HepG2 Assay for human Signal Transducer and Activator of Transcription 3 (STAT3) (AID 2282963); conditions: HepG2, Attagene cis-factorial STAT3 reporter transcription; actives raise or lower the signal
Sequence of Signal transducer and activator of transcription 3 (Homo sapiens) (P40763 whole entry, looked up): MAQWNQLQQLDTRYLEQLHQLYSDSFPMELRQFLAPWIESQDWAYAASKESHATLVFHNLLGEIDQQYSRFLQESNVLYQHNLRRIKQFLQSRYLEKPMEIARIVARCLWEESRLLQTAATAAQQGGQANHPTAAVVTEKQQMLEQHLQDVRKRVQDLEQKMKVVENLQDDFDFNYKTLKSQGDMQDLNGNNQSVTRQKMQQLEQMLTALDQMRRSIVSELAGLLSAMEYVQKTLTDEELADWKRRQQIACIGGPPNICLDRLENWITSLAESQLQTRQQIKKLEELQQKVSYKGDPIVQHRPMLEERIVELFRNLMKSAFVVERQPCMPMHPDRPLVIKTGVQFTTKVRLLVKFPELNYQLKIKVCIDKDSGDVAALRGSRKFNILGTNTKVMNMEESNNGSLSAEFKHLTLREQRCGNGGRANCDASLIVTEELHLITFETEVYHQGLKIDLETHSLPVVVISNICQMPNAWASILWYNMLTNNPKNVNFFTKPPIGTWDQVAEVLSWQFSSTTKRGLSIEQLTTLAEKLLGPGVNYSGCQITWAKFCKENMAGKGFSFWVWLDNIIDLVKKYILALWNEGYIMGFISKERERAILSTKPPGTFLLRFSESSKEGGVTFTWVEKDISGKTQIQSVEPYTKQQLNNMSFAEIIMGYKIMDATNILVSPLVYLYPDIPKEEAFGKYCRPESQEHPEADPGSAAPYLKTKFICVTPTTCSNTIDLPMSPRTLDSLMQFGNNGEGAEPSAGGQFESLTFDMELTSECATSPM
Summary of the method: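 Values derive from bidirectional fits relative to DMSO of reporter mRNA levels, measured by RT-PCR with capillary electrophoresis, in HepG2 cells carrying transiently transfected cis-regulated reporter units and exposed 24 h.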

[19] = ATG_TA_CIS: Attagene CIS-FACTORIAL HepG2 Assay for human TA Basal Promoter (AID 2282964); conditions: HepG2 Attagene CIS-factorial TA basal promoter reporter; actives raise or lower the signal
Summary of the method: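 Background-control readout: TA basal promoter reporter mRNA, fitted in both directions relative to DMSO. Measured by RT-PCR and capillary electrophoresis 24 hours after treating HepG2 human liver cells transiently carrying multiplexed cis-regulated reporter constructs.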

[20] = ATG_TCF_b_cat_CIS: Attagene CIS-FACTORIAL HepG2 Assay for human T-Cell-Factor with beta-catenin (TCF/b-cat) (AID 2282965); conditions: HepG2 TCF/beta-catenin cis-reporter transcription, actives raise or lower the signal
Summary of the method: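 HepG2, transient MRTU transfection, cis-element-driven reporters (endogenous TFs). 24 h compound exposure. Readout: reporter mRNA by RT-PCR + 6-FAM primer extension, HpaI digest, capillary electrophoresis. Gain/loss fit vs DMSO baseline.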

Measured: AC50

CCNCC
inactive: all assays above

CC(C)[C@@H](C(=O)O[C@@H](C#N)c1cccc(Oc2ccccc2)c1)c1ccc(Cl)cc1
active: [3] 9.57 µM
inactive: all other assays above

Oc1ccc(C2(c3ccc(O)cc3)c3ccccc3-c3ccccc32)cc1
active: [1] 17.1 µM | [2] 17.7 µM | [3] 10.6 µM | [6] 17 µM | [7] 14 µM | [10] 9.31 µM | [11] 14.6 µM | [12] 14.8 µM | [14] 13.1 µM | [15] 14.9 µM | [19] 17.2 µM
inactive: [4] | [5] | [8] | [9] | [13] | [16] | [17] | [18] | [20]

Oc1ccc(Cl)cc1
inactive: all assays above

Nc1ccc(Cl)c(Cl)c1
active: [3] 134 µM | [12] 135 µM
inactive: all other assays above

CC(C)CCCCCCCOC(=O)c1ccccc1C(=O)OCCCCCCCC(C)C
inactive: all assays above

CCCCCc1cc(O)cc(O)c1
active: [3] 154 µM | [6] 36.9 µM | [7] 100 µM | [14] 100 µM | [15] 146 µM | [19] 149 µM
inactive: all other assays above

O=S(=O)(O)O
inactive: all assays above

CCOC(=O)NC(=S)Nc1ccccc1NC(=S)NC(=O)OCC
inactive: all assays above

CCCCOC(=O)CCC(=O)OCCCC
inactive: all assays above

COc1cc(OC)nc(Oc2cccc(Oc3nc(OC)cc(OC)n3)c2C(=O)O)n1
inactive: all assays above

CC(C)COP(=O)(OCC(C)C)OCC(C)C
active: [3] 57.9 µM
inactive: all other assays above

Cc1cc(C)c(C2=C(OC(=O)CC(C)(C)C)C3(CCCC3)OC2=O)c(C)c1
active: [3] 28.5 µM | [4] 174 µM | [7] 104 µM | [12] 168 µM | [14] 76 µM | [15] 104 µM | [17] 88.6 µM
inactive: all other assays above

CC(C)(C)C(O)C(Oc1ccc(-c2ccccc2)cc1)n1cncn1 (stereo not given)
active: [1] 47.1 µM | [2] 33.4 µM | [3] 57.3 µM | [4] 44.2 µM | [12] 51.8 µM | [14] 42 µM | [19] 33.4 µM | [20] 51.8 µM
inactive: all other assays above
